Data taken from publication PMC9911399, “Two distinct binding modes provide the RNA-binding protein RbFox with extraordinary sequence specificity”.
Positions count from the first letter of the chain named. In all, about 16,000 sequences were measured (“ka relative to ugcaugu”: median about 0.096, highest 2% from about 0.35 on). For the sample, the highest values were picked, then their nearest neighbours and some sequences at random.

T1: RBFOX1 RRM RbFoxmut (Fox-RRM*) (Homo sapiens, UniProt Q9NWB1 109-208, R118D;E147R;N151S;E152T)
T1 sequence: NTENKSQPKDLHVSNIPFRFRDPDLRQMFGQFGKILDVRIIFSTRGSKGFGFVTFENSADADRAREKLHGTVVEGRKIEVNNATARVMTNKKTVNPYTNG

B1: CGGGAUC (DNA:RNA)
RNA: GGGAGACCGGAAUUCAGAUUGUCCCGGGAUCUUAAAUCCCGUCGUAGCCACCA
DNA 1: CAATCTGAATTCCGGTCTCCC
DNA 2: TGGTGGCTACGACGGGATT
B2: UGAUAUC (DNA:RNA)
RNA: B1 RNA with C25U, G27A, G28U
DNA 1: CAATCTGAATTCCGGTCTCCC
DNA 2: TGGTGGCTACGACGGGATT
B3: UGAUAUA (DNA:RNA)
RNA: B1 RNA with C25U, G27A, G28U, C31A
DNA 1: CAATCTGAATTCCGGTCTCCC
DNA 2: TGGTGGCTACGACGGGATT
B4: CGUCCGU (DNA:RNA)
RNA: B1 RNA with G27U, G28C, A29C, U30G, C31U
DNA 1: CAATCTGAATTCCGGTCTCCC
DNA 2: TGGTGGCTACGACGGGATT
B5: GUCCCGU (DNA:RNA)
RNA: GGGAGACCGGAAUUCAGAUUGUCCGUCCCGUUUAAAUCCCGUCGUAGCCACCA
DNA 1: CAATCTGAATTCCGGTCTCCC
DNA 2: TGGTGGCTACGACGGGATT
B6: GUAUUGU (DNA:RNA)
RNA: B5 RNA with C27A, C28U, C29U
DNA 1: CAATCTGAATTCCGGTCTCCC
DNA 2: TGGTGGCTACGACGGGATT
B7: GUCCGGA (DNA:RNA)
RNA: B5 RNA with C29G, U31A
DNA 1: CAATCTGAATTCCGGTCTCCC
DNA 2: TGGTGGCTACGACGGGATT
B8: CACCGGA (DNA:RNA)
RNA: B5 RNA with G25C, U26A, C29G, U31A
DNA 1: CAATCTGAATTCCGGTCTCCC
DNA 2: TGGTGGCTACGACGGGATT
B9: CGGAUUG (DNA:RNA)
RNA: B1 RNA with G28A, A29U, C31G
DNA 1: CAATCTGAATTCCGGTCTCCC
DNA 2: TGGTGGCTACGACGGGATT
B10: UGAUAUG (DNA:RNA)
RNA: B1 RNA with C25U, G27A, G28U, C31G
DNA 1: CAATCTGAATTCCGGTCTCCC
DNA 2: TGGTGGCTACGACGGGATT
B11: GGAUUGU (DNA:RNA)
RNA: B5 RNA with U26G, C27A, C28U, C29U
DNA 1: CAATCTGAATTCCGGTCTCCC
DNA 2: TGGTGGCTACGACGGGATT
B12: GUAUCGU (DNA:RNA)
RNA: B5 RNA with C27A, C28U
DNA 1: CAATCTGAATTCCGGTCTCCC
DNA 2: TGGTGGCTACGACGGGATT
B13: CGUAUCG (DNA:RNA)
RNA: B1 RNA with G27U, G28A, A29U, U30C, C31G
DNA 1: CAATCTGAATTCCGGTCTCCC
DNA 2: TGGTGGCTACGACGGGATT
B14: AUUCGUU (DNA:RNA)
RNA: B5 RNA with G25A, C27U, C29G, G30U
DNA 1: CAATCTGAATTCCGGTCTCCC
DNA 2: TGGTGGCTACGACGGGATT
B15: UUAGGAG (DNA:RNA)
RNA: B1 RNA with C25U, G26U, G27A, A29G, U30A, C31G
DNA 1: CAATCTGAATTCCGGTCTCCC
DNA 2: TGGTGGCTACGACGGGATT
B16: AGGCUCU (DNA:RNA)
RNA: B1 RNA with C25A, G28C, A29U, U30C, C31U
DNA 1: CAATCTGAATTCCGGTCTCCC
DNA 2: TGGTGGCTACGACGGGATT
B17: CGCGGGG (DNA:RNA)
RNA: B1 RNA with G27C, A29G, U30G, C31G
DNA 1: CAATCTGAATTCCGGTCTCCC
DNA 2: TGGTGGCTACGACGGGATT
B18: UCCAGCA (DNA:RNA)
RNA: B5 RNA with G25U, U26C, C28A, C29G, G30C, U31A
DNA 1: CAATCTGAATTCCGGTCTCCC
DNA 2: TGGTGGCTACGACGGGATT
B19: GGAUCGG (DNA:RNA)
RNA: B5 RNA with U26G, C27A, C28U, U31G
DNA 1: CAATCTGAATTCCGGTCTCCC
DNA 2: TGGTGGCTACGACGGGATT
B20: CACCACG (DNA:RNA)
RNA: B1 RNA with G26A, G27C, G28C, U30C, C31G
DNA 1: CAATCTGAATTCCGGTCTCCC
DNA 2: TGGTGGCTACGACGGGATT

target: T1, RBFOX1 RRM RbFoxmut (Fox-RRM*); assay: EMSA; HiTS-Eq, 1 nM pool, 10 min; buffer printed only for the single-RNA assays: 10 mM Tris pH 7.5, 150 mM NaCl, 3.4 mM EDTA, 0.001% NP-40, 30 C; details: tags: His6 N-terminal (pET28a); label: 5' 32P
Summary of the method: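 Purified wild-type or mutant RbFox RRM at increasing concentrations was equilibrated with 1 nM of 5′-radiolabelled RNA carrying 7 randomized nucleotides for 10 min in 50 µL. Unbound RNA was separated by 8% native PAGE and sequenced. Relative association constants came from read-count changes of each RNA species compared with the control reaction, normalised to the cognate motif.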

| Binder | binding signal |
| --- | --- |
| B1 | 0.141 KA relative to UGCAUGU |
| B2 | 0.145 KA relative to UGCAUGU |
| B3 | 0.0947 KA relative to UGCAUGU |
| B4 | 0.119 KA relative to UGCAUGU |
| B5 | 0.11 KA relative to UGCAUGU |
| B6 | 0.309 KA relative to UGCAUGU |
| B7 | 0.0725 KA relative to UGCAUGU |
| B8 | 0.0666 KA relative to UGCAUGU |
| B9 | 0.522 KA relative to UGCAUGU |
| B10 | 0.437 KA relative to UGCAUGU |
| B11 | 0.39 KA relative to UGCAUGU |
| B12 | 0.461 KA relative to UGCAUGU |
| B13 | 0.263 KA relative to UGCAUGU |
| B14 | 0.134 KA relative to UGCAUGU |
| B15 | 0.129 KA relative to UGCAUGU |
| B16 | 0.0577 KA relative to UGCAUGU |
| B17 | 0.0735 KA relative to UGCAUGU |
| B18 | 0.123 KA relative to UGCAUGU |
| B19 | 0.176 KA relative to UGCAUGU |
| B20 | 0.125 KA relative to UGCAUGU |
